Source: PubChem BioAssay AID624417 (National Center for Advancing Translational Sciences (NCATS), 2012)
The campaign covered roughly 410,000 compounds. About 6,400 (1.6%) were called active. Not shown: some 20% with an inconclusive outcome. Calls follow the shape of the dose curve; as a rule, active = well fitted inhibition curve with a large enough effect; inconclusive = small, poorly fitted or top-dose-only effect; inactive = no such curve, though single readings can be large or run the other way. Only a selection was taken, and actives are over-represented in it overall.

Biological target: Glucagon-like peptide 1 receptor (Homo sapiens) (UniProt P43220)
Sequence (P43220 whole entry, looked up): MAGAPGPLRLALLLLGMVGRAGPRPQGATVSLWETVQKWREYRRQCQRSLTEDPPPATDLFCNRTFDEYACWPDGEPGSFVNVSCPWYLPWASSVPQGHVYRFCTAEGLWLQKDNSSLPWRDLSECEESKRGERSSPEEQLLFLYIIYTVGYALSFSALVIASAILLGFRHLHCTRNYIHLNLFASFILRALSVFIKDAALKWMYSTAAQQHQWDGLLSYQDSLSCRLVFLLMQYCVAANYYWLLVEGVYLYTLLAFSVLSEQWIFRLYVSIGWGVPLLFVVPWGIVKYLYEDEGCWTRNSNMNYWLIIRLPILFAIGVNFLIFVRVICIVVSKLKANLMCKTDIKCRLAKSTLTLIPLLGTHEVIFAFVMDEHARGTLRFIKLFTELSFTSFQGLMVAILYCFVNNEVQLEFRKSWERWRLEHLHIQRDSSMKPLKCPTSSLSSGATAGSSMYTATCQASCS
Experiment: qHTS of GLP-1 Receptor Inverse Agonists (Inhibition Mode); also: nearly all actives have a fitted effect of over 55% in size
Settings: HEK293 GLP-1R CRE-luciferase, luminescence, 24 h, GLP-1R form is constitutively active; series mostly up to 38.3 µM; activity change, negative = inhibition: at the top concentration
How it was run: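 Constitutively active GLP-1R drives a cAMP-responsive luciferase in stably transfected HEK293 cells; test compounds are added after overnight (12 h) attachment and left 24 hr, and signal loss in luminescence marks inhibition.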
% is scaled to controls: 0 for no effect and ±100 for the full control effect; potency is read from the fitted curve at half-maximal effect.

SMILES	Potency	activity change, negative = inhibition
COc1ccc2c(c1)CCCO[C@]21O[C@H](CCO)C[C@H](O)[C@H]1O		-1.05% (inactive)
CN(C)CCCN(C(=O)c1ccc(S(=O)(=O)N2CCCCCC2)cc1)c1nc2ccc(Br)cc2s1	3.55 µM (active)	
O=C(CCN1C(=O)/C(=C/c2cccs2)SC1=S)NNC(=O)c1cccc(O)c1		-10.3% [at 7.66 µM] (inactive)
O=C(NCCc1csc(-c2ccccc2)n1)c1ccccc1F		-18.6% (inactive)
COc1ccc(NC(=O)N(C)C[C@@H]2OCc3cn(nn3)CCCC(=O)N([C@H](C)CO)C[C@H]2C)c(OC)c1		-5.31% (inactive)
O=C(c1cc2sccc2n1Cc1ccc(F)cc1)N1CCc2ccccc21	5.01 µM (active)	
COc1ccc(NC(=O)c2cc(-c3ccc(C)o3)nc3ccccc23)cc1		-24.4% (inactive)
Oc1ccc(Br)cc1/C=N/Nc1ccccn1	2.82 µM (active)	
Cc1cccc(-c2noc(-c3ccc(F)cc3)n2)c1		1.87% (inactive)
Cc1ccc(F)c(S(=O)(=O)NC(=O)C2(C)CCN2C(=O)CCc2cccs2)c1 (stereo unspecified)		-4.2% (inactive)
CC1=C(C(=O)Nc2cccc(C(=O)NCC(C)c3ccccc3)c2)SCCO1 (stereo unspecified)		-20.5% (inactive)
CC(C)C[C@H]1CNC(=O)C(=O)N1C[C@H]1CCCN1C[C@H](Cc1ccc(O)cc1)N1C[C@H](CC(C)C)N(CC2CCCCCC2)C(=O)C1=O		16.7% (inactive)
O=C(c1cc(C2CCCCN2S(=O)(=O)c2ccccc2)on1)N1CCOCC1 (stereo unspecified)		24.4% (inactive)
CN(C)C(CNC(=O)c1cccc(S(=O)(=O)Nc2ccc(Br)cc2)c1)c1ccco1 (stereo unspecified)	12.6 µM (active)	
Cc1ccc(NC(=O)COC(=O)C2CC2)cc1S(=O)(=O)N1CCOCC1		-1.9% (inactive)
CC(C)c1ccccc1OCC(O)CN(CC(O)COc1cccc2ccccc12)C(C)C (stereo unspecified)	8.91 µM (active)	
COCCNC(=O)C1CCCN(Cc2ccccc2Cl)CC1 (stereo unspecified)		5.05% (inactive)
CCC(c1nc2ccccc2[nH]1)n1c(=O)c(-c2cccs2)nc2ccccc21 (stereo unspecified)	10 µM (active)	
CCCOc1ccc(NC(=O)CC2C(=O)N(C)C(=S)N2Cc2ccc3c(c2)OCO3)cc1 (stereo unspecified)	10 µM (active)	
CCOc1ccc(N(Cc2ccccc2)C(=O)c2nc(SCC)ncc2Cl)cc1	5.62 µM (active)	
Cc1ccc(CCNC(=O)CN2C(=O)CSc3ccc(S(=O)(=O)N4CCOCC4)cc32)cc1		-35.8% (inactive)
CC1(C(=O)NS(=O)(=O)c2cccc(F)c2)CCN1C(=O)Cc1cc(F)ccc1F (stereo unspecified)		11.6% (inactive)

SMILES	Potency	activity change, negative = inhibition
CCOC(=O)N1CCN(C(c2ccnc3ccccc23)c2nnnn2-c2c(C)cccc2C)CC1 (stereo unspecified)		-20.8% (inactive)
Oc1ccc(-c2nc3ccc(Cl)cn3c2Nc2ccc3c(c2)OCO3)cc1		5.13% (inactive)
Cc1ccc(-n2ncc3c2ncn2nc(-c4ccco4)nc32)c(C)c1		7.56% (inactive)
CN(Cc1ccccc1)C(=O)COc1ccccc1		-4.89% (inactive)
Cc1ccc2cccc([N+](=O)[O-])c2n1		8.75% (inactive)
Cc1ccc(NNC(=O)C2CCC2)cc1C	6.31 µM (active)	
CC(C)c1nc2ccc(C(=O)O)cc2[nH]1		-1.32% (inactive)
OC(c1ccc(Cl)c(F)c1)c1ncc(-c2ccccc2Cl)[nH]1 (stereo unspecified)		-21.2% (inactive)
CC1(C(=O)Nc2ccccc2Br)CCN1C(=O)CC1CC1 (stereo unspecified)		8.34% (inactive)
Cc1ccc(-c2cn3cc(C)ccc3n2)cc1		-14.4% [at 0.307 µM] (inactive)
CN1CCN(C(=O)c2ccc(NC(=O)c3ccc(Br)o3)cc2)CC1		22.9% (inactive)
Cc1ccc(Nc2c(-c3ccc(Cl)cc3)nc3sccn23)c(C)c1	14.1 µM (active)	
NC(=O)Cn1cc(/C=N\NS(=O)(=O)c2ccccc2)c2ccccc21		-27.9% (inactive)
CCc1cccc(C)c1N1C(=O)CN(Cc2ccccc2)C1=S	5.62 µM (active)	
COc1ccc(-c2sc3ccccc3c2-c2ccc(OCCN3CCOCC3)cc2)cc1		5.48% (inactive)
O=C(Nc1ccc(OCCO)cc1)c1csc([C@H]2C[C@H](O)[C@@H](CO)O2)n1		14.8% (inactive)
CC1=C(C(=O)N(C)C)CC(CC(=O)NCCc2ccccn2)C(=O)N1CCC1=CCCCC1 (stereo unspecified)		20.9% (inactive)
CCCN1CCc2nc(N3CCN(C)CC3)ncc2C1		-13.3% (inactive)
CC(=O)N1Cc2cc(C(=O)NCc3cccc(F)c3)nc(-c3cccc(C4=CCCC4)c3)c2[C@H]1CCO		-8.88% (inactive)
CN1OC[C@@H]2CN(S(=O)(=O)c3cccc(C(F)(F)F)c3)[C@H](c3ccc(-c4cc5ccccc5o4)cc3)C[C@@H]21		-27.7% (inactive)
C[C@H](CO)N1C[C@H](C)[C@@H](CN(C)S(=O)(=O)c2ccc(F)cc2)OCc2cnnn2CCCC1=O		-1.3% (inactive)
O=C(Nc1cc(F)ccc1F)c1ccc2c(=O)n3c(nc2c1)CCC3		8.76% (inactive)

SMILES	Potency	activity change, negative = inhibition
N=C(N)SCc1cccc2ccccc12	10 µM (active)	
O=C(NCCC1CCCCN1S(=O)(=O)c1cccs1)C(=O)Nc1ccc(F)cc1F (stereo unspecified)	6.31 µM (active)	
Cc1ccc2nc(CNC(=O)c3ccccc3)[nH]c2c1		-8.76% (inactive)
C[C@]12c3[nH]c4ccc(Cl)cc4c3CCN1C(=O)[C@@H](CC(=O)NCCCn1ccnc1)C[C@@H]2C(=O)N1CCOCC1		2.69% (inactive)
CCC(=O)N1Cc2cc(C(=O)NCc3cccc(F)c3)nc(-c3cccc(C4=CCCC4)c3)c2[C@H]1CCO		16% (inactive)
COc1cc(NC(=O)C2=C(C)OCCS2)c(Cl)cc1C(=O)NCCCN1CCCC(C)C1 (stereo unspecified)		16.6% (inactive)
Cc1ccccc1-c1ccc2c(c1)O[C@@H](CN(C)Cc1ccc(C(=O)O)cc1)[C@@H](C)CN([C@H](C)CO)S2(=O)=O		-5.91% (inactive)
C=CC[C@@H](CC(=O)N[C@H](CO)Cc1ccccc1)C(=O)N[C@H](C)COC(=O)[C@@H](CC=C)Cc1ccc(F)cc1		-24.5% (inactive)
Cc1cccc(CN2CCN(C3CN(Cc4cn(Cc5cc(C)cc(C)c5)nn4)S(=O)(=O)C3)CC2)c1 (stereo unspecified)		-3.31% (inactive)
CCN(CC)CCNC(=O)c1ccc(NC(=O)c2cc(-c3ccncc3)nc3ccccc23)cc1	12.6 µM (active)	
COc1ccc(S(=O)(=O)N[C@@H]2C=C[C@@H](CC(=O)N3CCc4ccccc4C3)O[C@@H]2CO)cc1		5.11% (inactive)
CCOc1ccc(Cl)cc1-c1cc(C(=O)NCc2cccs2)[nH]n1		-27.5% (inactive)
CC(=O)Nc1ccc(NC(=O)C2CCCN2S(=O)(=O)c2cccc(C(F)(F)F)c2)cc1 (stereo unspecified)		-10.5% (inactive)
CC1=C(C(=O)N2CCOCC2)CC(CC(=O)NCCN2CCOCC2)C(=O)N1CCC1=CCCCC1 (stereo unspecified)		3.72% (inactive)
O=C(OCc1cn([C@@H]2C[C@H](c3ccc(Cl)cc3)N(Cc3cccs3)C[C@H]2O)nn1)c1ccccc1		18% (inactive)
CC(C)(C)C(=O)COC(=O)c1cc(S(=O)(=O)N2CCCCC2)ccc1N1CCOCC1		-11.3% (inactive)
COc1ccc(NC(=S)N2CCC(NC(=O)c3cccc(F)c3)CC2)cc1		10.9% (inactive)
Cc1ccc(C)c(OCC(=O)N2CCN(C(=O)c3ccco3)CC2)c1		0% (inactive)
COc1ccc(CCNC(=O)Nc2ccc3c(c2)c(=O)n(C)n3C)cc1OC		8% (inactive)
CSCc1nnc(NC(=O)c2ccc(S(=O)(=O)N3CCCCC3C)cc2)o1 (stereo unspecified)		-34% (inactive)
CCCCC(O)C1=C[N+](=O)CC=C1 (stereo unspecified)		17.7% (inactive)
COc1ccc(C2CC(=O)NC(=O)C2)cc1		13.7% (inactive)
